Vif-APOBEC3G blk – qHTS for Inhibitors of Vif-A3G Interactions: qHTS; HeLa A3G-eYFP + Vif (tagged APOBEC3G with the HIV-1 protein that degrades it), YFP fluorescence, overnight; Potency, µM (titrated, usually from 46.1 µM), hits mostly inhibitors; 410,000 compounds, 0.076% hits; AID 602310, 2012; further: nearly all actives have a fitted effect of over 60% in size
Target sequence (Q9HC16 whole entry, looked up): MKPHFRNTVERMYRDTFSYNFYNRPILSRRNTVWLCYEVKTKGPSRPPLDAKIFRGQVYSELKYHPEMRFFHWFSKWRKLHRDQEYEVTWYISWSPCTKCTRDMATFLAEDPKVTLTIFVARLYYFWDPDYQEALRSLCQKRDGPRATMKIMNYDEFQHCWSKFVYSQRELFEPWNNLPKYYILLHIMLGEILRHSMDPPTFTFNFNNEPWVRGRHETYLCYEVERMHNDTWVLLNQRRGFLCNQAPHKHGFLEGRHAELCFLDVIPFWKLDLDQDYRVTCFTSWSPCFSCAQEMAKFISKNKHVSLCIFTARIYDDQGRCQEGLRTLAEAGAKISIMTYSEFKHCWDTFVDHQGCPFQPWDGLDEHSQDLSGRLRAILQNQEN
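HeLa cells stably expressing Vif and C-terminally eYFP-tagged A3G, seeded overnight at 37 deg C, then exposed to compound by pintool overnight at 37 deg C. Rise in yellow fluorescence (Ex 488/Em 500-530, Acumen) marks blocked Vif-driven A3G degradation.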
TrxR1 substrate – qHTS Assay for Substrates of Mammalian Selenoprotein Thioredoxin Reductase 1 (TrxR1): qHTS; Thioredoxin reductase 1, cytoplasmic (Rattus norvegicus), O89049; purified TrxR1 substrate turnover, NADPH consumption readout; Potency, µM (top dose mostly 114 µM); 390,000 compounds, 0.01% hits; further: nearly all actives have a fitted effect of over 50% in size
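Rat TrxR1, dispensed at 90 nM, was prereduced with 400 uM NADPH (final) for 5 min at ~22 deg C, then incubated with compound 15 min before 400 uM selenite. A first-read NADPH fluorescence drop versus no-compound background flagged substrates.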
TrxR1 inh – qHTS Assay for Inhibitors of Mammalian Selenoprotein Thioredoxin Reductase 1 (TrxR1): qHTS | Thioredoxin reductase 1, cytoplasmic (Rattus norvegicus), O89049 | recombinant rTrxR1, NADPH fluorescence consumption, selenite substrate | Potency, µM (highest dose often 114 µM), usual class: inhibitors | 390,000 compounds, 1% hits; further: nearly all actives have a fitted effect of over 65% in size
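Rat TrxR1 (90 nM in the dispensed reagent) was pre-reduced with 400 uM NADPH for 5 min at room temperature, then incubated with compound for 15 min. After 400 uM selenite was added, NADPH fluorescence (Ex 340/Em 450 nm) was followed for 8 min.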
VDR inh – Inhibitors of the vitamin D receptor (VDR): qHTS. Vitamin D3 receptor (Homo sapiens), P11473. VDR-SRC2-3 peptide fluorescence polarization, 2 h. Potency, µM, actives largely listed as inhibitors. 400,000 compounds, 0.93% hits. AID 504847, 2011
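Reagent solutions, kept cold and dark, are dispensed first; compounds are then pinned in at 23 nl, plates briefly spun, and incubated 2 h at ambient temperature. Inhibition of VDR–SRC2-3 peptide binding is read by fluorescence polarization.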
Vif-APOBEC3F blk – qHTS for Inhibitors of Vif-A3F Interactions: qHTS; HeLa A3F-eYFP + Vif (tagged APOBEC3F with the HIV-1 protein that degrades it), YFP fluorescence increase; 390,000 compounds, 0.2% hits; Potency, µM (top dose mostly 46.1 µM); further: nearly all actives have a fitted effect of over 65% in size
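Fluorescence increase (Ex 488/Em 500-530) after overnight compound treatment at 37 deg C flags inhibition of Vif-driven A3F-eYFP loss in stable HeLa A3F-eYFP/Vif cells seeded overnight beforehand.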
VDR confirm – qHTS for Inhibitors of the vitamin D receptor (VDR): Hit Validation in Primary Screen; Potency, µM, actives largely listed as inhibitors; VDR-coactivator inhibition assay, qHTS confirmation; shares compounds with VDR inh; 840 compounds, 89% hits; AID 602199, 2012
VDR FP – qHTS for Inhibitors of the vitamin D receptor (VDR): Hit Validation using a Fluorescein Assay; 840 compounds, 48% hits; VDR-coactivator binding, fluorescein fluorescence polarization; Potency, µM (top dose mostly 57.1 µM), most hits filed as inhibitors; shares compounds with VDR inh
VDR bla – qHTS for Inhibitors of the vitamin D receptor (VDR): Hit Validation using a Beta-Lactamase Assay; Potency, µM (doses to about 46.1 µM), actives largely listed as inhibitors; shares compounds with VDR inh; 840 compounds, 23% hits; VDR beta-lactamase reporter cells, FRET ratio; cells co-treated with VDR agonist LG190178
VDR cytotox – qHTS for Inhibitors of the vitamin D receptor (VDR): Hit Validation using a Cytotoxicity Assay; Potency, µM (series often up to 48.3 µM), most hits filed as cytotoxic; 840 compounds, 18% hits; AID 602204, 2012; cytotoxicity counter-screen, cell viability, qHTS; shares compounds with VDR inh; further: nearly all actives have a fitted effect of over 75% in size
Each line names hits and unclear results; the compound was inactive in the other large screens (follow-up assays come after a bar, where shown). Hits are enriched below; roughly 1.8% of the tested compounds scored in any of these assays. The call rests on the fitted dose curve; in most records, active means well fitted curve in the direction sought with a large enough effect; inconclusive means small, poorly fitted or top-dose-only effect, or another doubt; inactive means no such curve, though single readings can be large; an effect the other way counts as inactive or inconclusive.

Cc1cccc(CS(=O)(=O)c2ncc(Cl)c(C(=O)Nc3c(C)cccc3C)n2)c1	Vif-APOBEC3G blk inconclusive, TrxR1 inh inconclusive, VDR inh 22.4µM | VDR confirm 6.7 | VDR FP inconclusive | VDR bla 14.6µM | VDR cytotox inconclusive
CCOC(=O)c1ccc(NC(=O)c2c(NC(C)=O)sc3c2CCC(C)C3)cc1 (centres undefined)	none
CCc1ccc2occ(CC(=O)Nc3ccc(OC)c(Cl)c3)c2c1	none (no result: Vif-APOBEC3F blk)
CCN(c1ccccc1)S(=O)(=O)c1ccc(NC(=O)c2nc(S(C)(=O)=O)ncc2Cl)cc1	Vif-APOBEC3G blk inconclusive, TrxR1 inh 0.398µM, VDR inh 39.8µM | VDR confirm 13.4 | VDR FP inconclusive | VDR bla inconclusive | VDR cytotox 16.4µM
CS(=O)(=O)c1ncc(Cl)c(C(=O)Nc2ccc(OC(F)F)cc2)n1	TrxR1 inh 39.8µM, VDR inh 10µM | VDR confirm 8.44 | VDR FP 8.91µM | VDR bla inconclusive | VDR cytotox 13µM
Cc1cc(=O)oc2cc(O[C@@H]3O[C@H](C(=O)O)[C@@H](O)[C@H](O)[C@H]3O)ccc12	none (no result: Vif-APOBEC3G blk, TrxR1 substrate, TrxR1 inh, Vif-APOBEC3F blk)
CCCOc1ccccc1/C=C1/C(=O)ON=C1C	VDR inh 25.1µM | VDR confirm 13.4 | VDR FP inconclusive | VDR bla inactive | VDR cytotox inactive
CC(CCC(C)[n+]1cccc(C#N)c1)[n+]1cccc(C#N)c1 (centres undefined)	none (no result: VDR inh, Vif-APOBEC3F blk)
O=[N+]([O-])c1cc([N+](=O)[O-])c2nonc2c1Nc1ccccc1O	none
O=S(=O)(/N=S1/CC=CCN1S(=O)(=O)c1ccccc1)c1ccccc1 (centres undefined)	VDR inh 3.55µM | VDR confirm 5.32 | VDR FP inconclusive | VDR bla inactive | VDR cytotox inactive
CC1C/C(=C/c2ccncc2)C(=O)/C(=C/c2ccncc2)C1 (centres undefined)	Vif-APOBEC3G blk inconclusive, TrxR1 inh 14.1µM, VDR inh 22.4µM | VDR confirm 6.7 | VDR FP 3.55µM | VDR bla 5.17µM | VDR cytotox 20.6µM
CCCOc1ccc(/C=C2/C(=O)ON=C2C)cc1OCC	TrxR1 inh inconclusive, VDR inh inconclusive | VDR confirm 12.6 | VDR FP 7.08µM | VDR bla inconclusive | VDR cytotox inactive
CCOC(=O)c1c(Nc2ccc(O)cc2)nnc(-c2ccccc2)c1-c1ccccc1	none
CC(=O)c1ccc(NC(=S)Nc2ccc(N3CCOCC3)cc2)cc1	none
CCS(=O)(=O)c1ncc(Cl)c(C(=O)Nc2ccc(S(=O)(=O)N(C)c3ccccc3)cc2)n1	TrxR1 inh 2.82µM, VDR inh inconclusive | VDR confirm 4.47 | VDR FP inconclusive | VDR bla inconclusive | VDR cytotox 7.52µM
COc1ccc(C(=O)NCc2nc(-c3cccc(C)c3)no2)cc1OC	none

Assay outcomes as filed in PubChem BioAssay.
